# Measured values as given in paper PMC7862700, “An all-to-all approach to the identification of sequence-specific readers for epigenetic DNA modifications on cytosine”.
# Tests used:
# Assay in all cases: DAPPL (digital affinity profiling via proximity ligation, sequencing); 10 mM Tris-HCl pH 7.5, 50 mM NaCl, 1 mM DTT, 4% glycerol, room temperature, 30 min; GST-TFs on glutathione beads, 16-mer random dsDNA library, 0.1% formaldehyde crosslink after washing; high values mean tight binding
# [1] = target: T1, FLI1 (Homo sapiens, UniProt Q01543 1-452); settings: protein: recombinant; tags: N-terminal GST; dsDNA, one strand shown
# T1 sequence: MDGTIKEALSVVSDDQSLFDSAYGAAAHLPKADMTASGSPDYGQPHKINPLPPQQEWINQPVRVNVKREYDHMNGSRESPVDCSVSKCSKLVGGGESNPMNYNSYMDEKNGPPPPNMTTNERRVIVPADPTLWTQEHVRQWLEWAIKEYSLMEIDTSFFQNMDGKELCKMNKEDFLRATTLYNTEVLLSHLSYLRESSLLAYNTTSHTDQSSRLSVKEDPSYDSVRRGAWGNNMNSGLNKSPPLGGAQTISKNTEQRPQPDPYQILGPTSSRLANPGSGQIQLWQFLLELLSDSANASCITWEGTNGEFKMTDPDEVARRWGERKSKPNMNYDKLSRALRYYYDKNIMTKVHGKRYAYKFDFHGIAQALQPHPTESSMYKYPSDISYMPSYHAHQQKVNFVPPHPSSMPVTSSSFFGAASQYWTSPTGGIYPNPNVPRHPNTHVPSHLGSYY
# How it was run: (§1)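 Pools of DNA-barcoded human transcription factors, expressed in yeast as GST fusions on glutathione beads and combined with a tag-only sample, were incubated with 200 nmole of a 16-mer random double-stranded DNA library. Incubation took 30 min at room temperature in Tris/NaCl/DTT/glycerol buffer and was followed by washing, 0.1% formaldehyde crosslinking, proximity ligation (BsaI/T4 ligase, 1 h, 37 °C), PCR amplification and sequencing on an Illumina NextSeq500. Binding signal is the ratio of a hexamer's read frequency for a factor to its frequency for the tag-only sample.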
# [2] = target: T2, ELK1 (Homo sapiens, UniProt P19419 1-428); settings: protein: recombinant; tags: N-terminal GST; dsDNA, one strand shown
# T2 sequence: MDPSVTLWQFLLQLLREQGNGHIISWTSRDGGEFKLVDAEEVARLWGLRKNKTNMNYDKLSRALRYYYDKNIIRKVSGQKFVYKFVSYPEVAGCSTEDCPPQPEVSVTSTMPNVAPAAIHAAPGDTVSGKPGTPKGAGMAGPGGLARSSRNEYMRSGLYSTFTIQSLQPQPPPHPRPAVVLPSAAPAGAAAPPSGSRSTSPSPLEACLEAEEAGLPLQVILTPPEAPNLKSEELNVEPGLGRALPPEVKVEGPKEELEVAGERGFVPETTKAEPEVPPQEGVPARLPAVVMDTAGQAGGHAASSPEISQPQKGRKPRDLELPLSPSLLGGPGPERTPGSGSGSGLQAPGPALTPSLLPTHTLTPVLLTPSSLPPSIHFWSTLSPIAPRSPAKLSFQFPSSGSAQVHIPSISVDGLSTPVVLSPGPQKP
# How it was run: as §1
# [3] = target: T3, GABPA (Homo sapiens, UniProt Q06546 1-454); settings: protein: recombinant; tags: N-terminal GST; dsDNA, one strand shown
# T3 sequence: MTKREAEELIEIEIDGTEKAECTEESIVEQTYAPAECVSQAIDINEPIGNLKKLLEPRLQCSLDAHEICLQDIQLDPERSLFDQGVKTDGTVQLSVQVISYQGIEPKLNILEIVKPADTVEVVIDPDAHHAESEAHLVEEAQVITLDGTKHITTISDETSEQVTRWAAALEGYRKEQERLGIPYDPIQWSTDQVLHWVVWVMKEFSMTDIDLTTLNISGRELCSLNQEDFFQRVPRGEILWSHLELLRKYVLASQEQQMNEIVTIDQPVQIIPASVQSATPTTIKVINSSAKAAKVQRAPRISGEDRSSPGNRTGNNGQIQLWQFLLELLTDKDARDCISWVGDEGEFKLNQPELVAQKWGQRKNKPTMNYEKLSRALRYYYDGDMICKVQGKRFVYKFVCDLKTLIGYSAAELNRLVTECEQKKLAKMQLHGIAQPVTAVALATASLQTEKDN
# How it was run: as §1
# [4] = target: T4, ERG (Homo sapiens, UniProt P11308 1-479); settings: protein: recombinant; tags: N-terminal GST; dsDNA, one strand shown
# T4 sequence: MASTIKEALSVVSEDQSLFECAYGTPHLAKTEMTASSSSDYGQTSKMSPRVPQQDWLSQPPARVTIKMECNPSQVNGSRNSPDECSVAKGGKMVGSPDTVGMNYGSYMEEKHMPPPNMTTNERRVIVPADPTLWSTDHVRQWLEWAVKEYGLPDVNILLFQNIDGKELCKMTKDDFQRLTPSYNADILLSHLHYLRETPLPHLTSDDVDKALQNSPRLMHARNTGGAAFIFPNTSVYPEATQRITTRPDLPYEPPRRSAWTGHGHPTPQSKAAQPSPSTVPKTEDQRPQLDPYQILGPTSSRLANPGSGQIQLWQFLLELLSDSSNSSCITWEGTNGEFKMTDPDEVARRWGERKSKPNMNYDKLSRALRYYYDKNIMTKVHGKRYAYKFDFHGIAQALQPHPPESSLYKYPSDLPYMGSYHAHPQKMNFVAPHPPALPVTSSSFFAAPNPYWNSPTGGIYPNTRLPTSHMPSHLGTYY
# How it was run: as §1
# [5] = target: ELF1 (Homo sapiens, UniProt P32519 1-619); settings: protein: recombinant; tags: N-terminal GST; dsDNA, one strand shown
# How it was run: as §1
# [6] = target: T5, EHF (Homo sapiens, UniProt Q9NZC4 1-300); settings: protein: recombinant; tags: N-terminal GST; dsDNA, one strand shown
# T5 sequence: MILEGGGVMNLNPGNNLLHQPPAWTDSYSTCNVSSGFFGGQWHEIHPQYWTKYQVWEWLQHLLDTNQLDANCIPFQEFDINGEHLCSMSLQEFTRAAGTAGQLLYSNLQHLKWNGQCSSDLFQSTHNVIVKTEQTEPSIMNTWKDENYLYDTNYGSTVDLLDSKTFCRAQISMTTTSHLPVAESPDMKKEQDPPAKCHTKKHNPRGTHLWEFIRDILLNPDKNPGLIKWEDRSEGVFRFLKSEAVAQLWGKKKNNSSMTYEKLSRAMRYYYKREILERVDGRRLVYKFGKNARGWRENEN
# How it was run: as §1
# [7] = target: SPI1 (Homo sapiens, UniProt P17947 1-270); settings: protein: recombinant; tags: N-terminal GST; dsDNA, one strand shown
# How it was run: as §1
# [8] = target: SPIB (Homo sapiens, UniProt Q01892 1-262); settings: protein: recombinant; tags: N-terminal GST; dsDNA, one strand shown
# How it was run: as §1
# [9] = target: T6, ELK3 (Homo sapiens, UniProt P41970 1-407); settings: protein: recombinant; tags: N-terminal GST; dsDNA, one strand shown
# T6 sequence: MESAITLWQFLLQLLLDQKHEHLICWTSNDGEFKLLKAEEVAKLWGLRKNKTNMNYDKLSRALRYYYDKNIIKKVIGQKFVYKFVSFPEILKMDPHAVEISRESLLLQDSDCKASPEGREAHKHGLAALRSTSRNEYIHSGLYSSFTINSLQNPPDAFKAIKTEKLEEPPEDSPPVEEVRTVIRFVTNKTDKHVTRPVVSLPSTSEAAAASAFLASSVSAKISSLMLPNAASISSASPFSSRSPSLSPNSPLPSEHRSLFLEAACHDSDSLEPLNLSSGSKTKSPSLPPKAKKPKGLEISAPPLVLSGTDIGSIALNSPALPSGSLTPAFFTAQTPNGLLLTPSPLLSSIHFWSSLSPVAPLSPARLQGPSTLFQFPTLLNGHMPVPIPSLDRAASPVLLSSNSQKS
# How it was run: as §1
# [10] = target: T7, FEV (Homo sapiens, UniProt Q99581 1-238); settings: protein: recombinant; tags: N-terminal GST; dsDNA, one strand shown
# T7 sequence: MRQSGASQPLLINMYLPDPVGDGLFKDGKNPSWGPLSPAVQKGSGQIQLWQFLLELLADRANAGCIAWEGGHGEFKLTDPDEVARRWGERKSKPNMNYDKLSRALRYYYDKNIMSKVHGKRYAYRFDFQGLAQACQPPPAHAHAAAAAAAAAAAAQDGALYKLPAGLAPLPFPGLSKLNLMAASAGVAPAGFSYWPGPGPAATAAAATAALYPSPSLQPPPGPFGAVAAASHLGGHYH
# How it was run: as §1
# [11] = target: ETV5 (Homo sapiens, UniProt P41161 1-510); settings: protein: recombinant; tags: N-terminal GST; dsDNA, one strand shown
# How it was run: as §1
# [12] = target: HSF1 (Homo sapiens, UniProt Q00613 1-529); settings: protein: recombinant; tags: N-terminal GST; chain copies: 3; dsDNA, one strand shown
# How it was run: as §1
# [13] = target: T8, SPIC (Homo sapiens, UniProt Q8N5J4 1-248); settings: protein: recombinant; tags: N-terminal GST; dsDNA, one strand shown
# T8 sequence: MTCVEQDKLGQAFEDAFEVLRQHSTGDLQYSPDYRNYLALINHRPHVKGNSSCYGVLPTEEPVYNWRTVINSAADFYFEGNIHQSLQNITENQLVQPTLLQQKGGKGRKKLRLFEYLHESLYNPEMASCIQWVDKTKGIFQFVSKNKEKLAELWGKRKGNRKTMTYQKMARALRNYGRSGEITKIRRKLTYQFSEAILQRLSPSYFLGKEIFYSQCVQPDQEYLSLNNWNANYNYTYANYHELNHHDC
# How it was run: as §1
# [14] = target: ELF4 (Homo sapiens, UniProt Q99607 1-663); settings: protein: recombinant; tags: N-terminal GST; dsDNA, one strand shown
# How it was run: as §1
# [15] = target: T9, ELK4 (Homo sapiens, UniProt P28324-2 1-405); settings: protein: recombinant; tags: N-terminal GST; dsDNA, one strand shown
# T9 sequence: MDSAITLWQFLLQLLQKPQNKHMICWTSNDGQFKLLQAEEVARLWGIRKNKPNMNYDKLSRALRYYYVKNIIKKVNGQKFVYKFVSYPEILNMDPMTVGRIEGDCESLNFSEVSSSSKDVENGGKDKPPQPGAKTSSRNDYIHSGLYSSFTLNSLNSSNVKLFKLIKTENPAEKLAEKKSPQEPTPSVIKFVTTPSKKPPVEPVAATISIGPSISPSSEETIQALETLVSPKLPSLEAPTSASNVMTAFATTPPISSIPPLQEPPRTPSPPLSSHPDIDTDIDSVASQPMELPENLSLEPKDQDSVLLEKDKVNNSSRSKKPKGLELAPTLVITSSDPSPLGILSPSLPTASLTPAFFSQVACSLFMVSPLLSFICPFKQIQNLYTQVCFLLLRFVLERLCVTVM
# How it was run: as §1
# [16] = target: T10, ETV2 (Homo sapiens, UniProt O00321 1-342); settings: protein: recombinant; tags: N-terminal GST; dsDNA, one strand shown
# T10 sequence: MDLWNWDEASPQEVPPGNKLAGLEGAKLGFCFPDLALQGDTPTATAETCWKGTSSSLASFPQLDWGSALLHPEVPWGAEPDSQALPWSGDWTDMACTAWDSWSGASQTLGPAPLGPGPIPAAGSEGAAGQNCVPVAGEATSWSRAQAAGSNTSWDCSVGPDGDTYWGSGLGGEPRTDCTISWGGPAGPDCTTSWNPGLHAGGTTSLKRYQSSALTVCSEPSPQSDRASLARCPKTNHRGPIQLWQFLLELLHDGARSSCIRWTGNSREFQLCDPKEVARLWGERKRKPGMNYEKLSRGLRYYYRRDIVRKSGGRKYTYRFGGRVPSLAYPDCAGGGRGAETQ
# How it was run: as §1
# [17] = target: T11, ELF3 (Homo sapiens, UniProt P78545 1-371); settings: protein: recombinant; tags: N-terminal GST; dsDNA, one strand shown
# T11 sequence: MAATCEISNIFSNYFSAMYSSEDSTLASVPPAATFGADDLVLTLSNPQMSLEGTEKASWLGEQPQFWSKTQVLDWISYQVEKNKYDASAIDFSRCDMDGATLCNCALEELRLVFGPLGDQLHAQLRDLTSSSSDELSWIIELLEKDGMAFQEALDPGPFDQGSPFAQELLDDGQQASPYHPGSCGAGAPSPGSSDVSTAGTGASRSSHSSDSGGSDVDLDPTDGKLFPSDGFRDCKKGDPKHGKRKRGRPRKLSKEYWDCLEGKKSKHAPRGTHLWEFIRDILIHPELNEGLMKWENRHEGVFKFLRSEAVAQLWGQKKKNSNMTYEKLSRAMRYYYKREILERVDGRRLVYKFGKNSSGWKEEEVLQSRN
# How it was run: as §1
# [18] = target: CRX (Homo sapiens, UniProt O43186 1-299); settings: protein: recombinant; tags: N-terminal GST; dsDNA, one strand shown
# How it was run: as §1
# [19] = target: ETV1 (Homo sapiens, UniProt P50549 1-477); settings: protein: recombinant; tags: N-terminal GST; dsDNA, one strand shown
# How it was run: as §1
# Sequence of ELF4 (Q99607 whole entry): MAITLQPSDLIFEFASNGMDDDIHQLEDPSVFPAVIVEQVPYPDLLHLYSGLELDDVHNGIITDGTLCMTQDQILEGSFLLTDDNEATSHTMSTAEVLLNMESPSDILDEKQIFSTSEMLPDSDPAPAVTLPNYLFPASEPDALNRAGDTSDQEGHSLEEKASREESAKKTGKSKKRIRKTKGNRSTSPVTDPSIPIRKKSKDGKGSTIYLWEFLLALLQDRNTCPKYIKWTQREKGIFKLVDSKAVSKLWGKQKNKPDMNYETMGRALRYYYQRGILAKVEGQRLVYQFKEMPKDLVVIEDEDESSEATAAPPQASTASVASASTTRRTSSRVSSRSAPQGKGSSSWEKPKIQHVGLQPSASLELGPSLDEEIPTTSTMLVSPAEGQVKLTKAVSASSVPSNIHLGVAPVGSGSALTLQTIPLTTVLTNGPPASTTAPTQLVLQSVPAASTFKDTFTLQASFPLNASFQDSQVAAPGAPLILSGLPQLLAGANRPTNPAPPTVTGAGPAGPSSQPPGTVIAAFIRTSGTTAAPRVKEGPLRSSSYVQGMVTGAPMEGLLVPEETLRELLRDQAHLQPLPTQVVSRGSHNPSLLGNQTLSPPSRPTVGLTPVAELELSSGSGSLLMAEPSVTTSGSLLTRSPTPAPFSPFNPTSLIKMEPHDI
# Sequence of SPIB (Q01892 whole entry): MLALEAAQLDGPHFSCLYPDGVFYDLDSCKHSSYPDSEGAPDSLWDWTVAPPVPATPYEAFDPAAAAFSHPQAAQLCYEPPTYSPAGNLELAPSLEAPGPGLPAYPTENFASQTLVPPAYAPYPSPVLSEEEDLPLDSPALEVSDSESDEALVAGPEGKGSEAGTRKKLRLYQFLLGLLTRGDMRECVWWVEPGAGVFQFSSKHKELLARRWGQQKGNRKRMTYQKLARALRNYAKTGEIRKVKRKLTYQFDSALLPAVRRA
# Sequence of HSF1 (Q00613 whole entry): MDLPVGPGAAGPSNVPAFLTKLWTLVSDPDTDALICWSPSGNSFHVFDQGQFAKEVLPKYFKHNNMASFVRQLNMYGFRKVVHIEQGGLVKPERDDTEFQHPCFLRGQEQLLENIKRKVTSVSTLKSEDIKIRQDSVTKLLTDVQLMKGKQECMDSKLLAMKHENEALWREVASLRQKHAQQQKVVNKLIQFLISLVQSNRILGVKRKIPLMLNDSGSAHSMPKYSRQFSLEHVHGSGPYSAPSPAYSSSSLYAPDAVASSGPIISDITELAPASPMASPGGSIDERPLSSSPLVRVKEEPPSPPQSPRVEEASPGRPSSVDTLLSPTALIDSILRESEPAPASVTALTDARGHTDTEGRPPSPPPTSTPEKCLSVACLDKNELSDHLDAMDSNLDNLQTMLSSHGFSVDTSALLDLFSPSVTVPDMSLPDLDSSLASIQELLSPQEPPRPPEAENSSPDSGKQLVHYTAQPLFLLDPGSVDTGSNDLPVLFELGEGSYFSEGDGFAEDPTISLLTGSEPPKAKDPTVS
# Sequence of CRX (O43186 whole entry): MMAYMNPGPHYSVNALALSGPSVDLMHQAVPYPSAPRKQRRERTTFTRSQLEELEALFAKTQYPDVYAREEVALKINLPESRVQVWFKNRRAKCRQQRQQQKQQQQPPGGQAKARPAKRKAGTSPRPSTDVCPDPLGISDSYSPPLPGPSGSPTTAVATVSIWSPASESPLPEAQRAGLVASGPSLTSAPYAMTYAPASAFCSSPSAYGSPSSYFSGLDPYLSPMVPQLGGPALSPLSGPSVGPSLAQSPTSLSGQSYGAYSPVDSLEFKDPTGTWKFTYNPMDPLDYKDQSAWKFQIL
# Sequence of ETV1 (P50549 whole entry): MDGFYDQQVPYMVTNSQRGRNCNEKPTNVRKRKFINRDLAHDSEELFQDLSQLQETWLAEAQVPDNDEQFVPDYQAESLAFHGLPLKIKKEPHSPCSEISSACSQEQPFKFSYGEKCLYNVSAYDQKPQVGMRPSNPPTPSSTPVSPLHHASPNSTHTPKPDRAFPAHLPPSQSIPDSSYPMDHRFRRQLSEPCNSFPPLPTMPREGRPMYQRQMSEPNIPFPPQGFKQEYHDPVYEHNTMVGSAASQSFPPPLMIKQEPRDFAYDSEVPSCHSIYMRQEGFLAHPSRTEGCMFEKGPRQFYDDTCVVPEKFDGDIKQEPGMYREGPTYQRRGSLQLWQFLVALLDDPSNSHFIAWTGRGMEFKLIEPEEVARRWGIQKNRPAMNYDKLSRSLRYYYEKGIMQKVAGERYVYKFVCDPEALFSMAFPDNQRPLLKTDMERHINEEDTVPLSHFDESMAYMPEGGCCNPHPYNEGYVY
# Sequence of ELF1 (P32519 whole entry): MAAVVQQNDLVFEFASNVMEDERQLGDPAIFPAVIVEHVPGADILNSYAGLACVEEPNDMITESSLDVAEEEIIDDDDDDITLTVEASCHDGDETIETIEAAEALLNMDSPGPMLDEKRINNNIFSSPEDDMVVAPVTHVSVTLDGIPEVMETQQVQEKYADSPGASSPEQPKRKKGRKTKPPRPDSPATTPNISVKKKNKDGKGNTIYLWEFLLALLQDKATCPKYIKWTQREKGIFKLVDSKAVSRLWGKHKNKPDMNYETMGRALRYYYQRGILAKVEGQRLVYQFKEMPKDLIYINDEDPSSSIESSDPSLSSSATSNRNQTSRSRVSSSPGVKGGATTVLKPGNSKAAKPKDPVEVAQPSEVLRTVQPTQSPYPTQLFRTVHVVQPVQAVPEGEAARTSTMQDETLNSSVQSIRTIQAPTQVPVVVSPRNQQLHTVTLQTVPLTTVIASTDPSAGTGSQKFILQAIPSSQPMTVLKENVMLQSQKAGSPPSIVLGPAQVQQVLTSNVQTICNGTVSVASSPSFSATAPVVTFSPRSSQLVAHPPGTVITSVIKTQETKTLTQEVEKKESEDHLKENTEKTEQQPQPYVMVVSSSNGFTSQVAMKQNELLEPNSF
# Sequence of ETV5 (P41161 whole entry): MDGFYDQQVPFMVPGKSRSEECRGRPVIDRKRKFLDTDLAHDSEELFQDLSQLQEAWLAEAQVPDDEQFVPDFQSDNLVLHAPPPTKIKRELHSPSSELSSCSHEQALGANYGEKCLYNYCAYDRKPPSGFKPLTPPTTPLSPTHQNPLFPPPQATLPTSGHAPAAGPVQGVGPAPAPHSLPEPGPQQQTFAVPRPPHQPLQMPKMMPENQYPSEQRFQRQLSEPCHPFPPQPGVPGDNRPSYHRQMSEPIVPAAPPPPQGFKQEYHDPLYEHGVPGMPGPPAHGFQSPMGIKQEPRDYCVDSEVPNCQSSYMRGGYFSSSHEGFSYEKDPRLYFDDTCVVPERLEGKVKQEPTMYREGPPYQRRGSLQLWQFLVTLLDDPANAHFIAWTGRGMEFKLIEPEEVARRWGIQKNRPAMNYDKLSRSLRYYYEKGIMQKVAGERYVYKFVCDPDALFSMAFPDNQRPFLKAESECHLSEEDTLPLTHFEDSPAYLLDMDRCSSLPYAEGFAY
sequence,measurement,setting,value
TTCTTA,binding signal,[1],"1.42 fold enrichment (6-mer frequency, TF over GST control)"
same,binding signal,[2],"1.43 fold enrichment (6-mer frequency, TF over GST control)"
same,binding signal,[3],"1.37 fold enrichment (6-mer frequency, TF over GST control)"
same,binding signal,[4],"1.4 fold enrichment (6-mer frequency, TF over GST control)"
same,binding signal,[5],"1.37 fold enrichment (6-mer frequency, TF over GST control)"
same,binding signal,[6],"1.28 fold enrichment (6-mer frequency, TF over GST control)"
same,binding signal,[7],"1.34 fold enrichment (6-mer frequency, TF over GST control)"
same,binding signal,[8],"1.28 fold enrichment (6-mer frequency, TF over GST control)"
same,binding signal,[9],"1.5 fold enrichment (6-mer frequency, TF over GST control)"
same,binding signal,[10],"1.32 fold enrichment (6-mer frequency, TF over GST control)"
same,binding signal,[11],"1.33 fold enrichment (6-mer frequency, TF over GST control)"
same,binding signal,[12],"1.85 fold enrichment (6-mer frequency, TF over GST control)"
same,binding signal,[13],"1.71 fold enrichment (6-mer frequency, TF over GST control)"
same,binding signal,[14],"1.41 fold enrichment (6-mer frequency, TF over GST control)"
same,binding signal,[15],"1.5 fold enrichment (6-mer frequency, TF over GST control)"
same,binding signal,[16],"1.36 fold enrichment (6-mer frequency, TF over GST control)"
same,binding signal,[17],"1.47 fold enrichment (6-mer frequency, TF over GST control)"
same,binding signal,[18],"2.21 fold enrichment (6-mer frequency, TF over GST control)"
same,binding signal,[19],"1.36 fold enrichment (6-mer frequency, TF over GST control)"
